PubChem BioAssay
Where “and” joins values, the source holds several entries; their conditions need not be identical. Identical values can stand only once. Calls of active or inactive are those of the source. Unless noted, no stated cut-off is given here; in the data, active means parasite load remaining mostly below about 12% (no sharp cut-off); inactive means mostly above about 10%.

Columns and labels:
[1] = liver-stage malaria parasite growth inhibition, primary screen, cell-based, HepG2, luciferase luminescence, HepG2 viability (AID 624349);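 further: 100% = mean of DMSO negative control wells on the same plate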; conditions: P. berghei liver stage in HepG2, luciferase luminescence, concentration not given here; parasite load remaining: stronger effect = lower value; viability: measured here: HepG2 viability without parasites
[2] = differential killing of epithelial or mesenchymal cells, primary screen, imaging, PC-3E GFP, TEM4-18 mCherry, co-culture (AID 1345086;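 active means compounds killing one labelled cell type while sparing the other, by normalised counts and ratio limits, not self-fluorescent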;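 on all read-outs here: cells exposed to compound for 72 h before imaging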;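 on red/green cell ratio (normalised): normalised mesenchymal count divided by normalised epithelial count so high means epithelial killing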); conditions: imaging cell counts, at 1 µM; for red/green cell ratio (normalised): actives lie on both sides, counts scaled to control wells, 1 = unselective
[3] = sensitizers of A549 cells to miR-34 induction, primary screen, imaging, A549 dox-inducible miR-34, nuclei and caspase counts (AID 1347080;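 active means compounds whose cell count with miR-34 switched on is under 0.7 times the count with it off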); conditions: A549 miR-34 inducible, Hoechst nuclei count, 48 h
[4] = measured here: epithelial PC-3E GFP cell survival
[5] = measured here: mesenchymal TEM4-18 mCherry cell survival
[6] = stronger effect = lower value, cell number ratio, induced over uninduced
[7] = measured here: relative caspase fold change +Dox/-Dox
[8] = measured here: total cells with miR-34 induction, stronger effect = lower value
[9] = measured here: total cells without miR-34 induction

Structure (SMILES)	parasite load remaining [1]	viability [1]	red/green cell ratio (normalised) [2]	normalised cell number [2, 4]	normalised cell number [2, 5]	fold change [3, 6]	fold change [3, 7]	cell count [3, 8]	cell count [3, 9]
CC(=O)O[C@]1(C(C)=O)CCC2C3C=C(C)C4=CC(=O)CCC4(C)C3CCC21C (stereo partly specified)	94.3% (inactive) and 19.1% (inactive)	74.8% and 83.8%	0.94 (inactive)	1.18	1.11	0.897 (inactive)	2.81	9250	10300
CC1=C(C(=O)O)N2C(=O)[C@@H](NC(=O)C(N)c3ccc(O)cc3)[C@H]2SC1 (stereo partly specified)	82.3% (inactive) and 62.8% (inactive)	75.2% and 100%	1.2 (inactive)	1.16	1.4	0.948 (inactive)	3.02	12000	12700
CCCCCCCCCCC[C@@H](C[C@H]1OC(=O)[C@H]1CCCCCC)OC(=O)[C@@H](CC(C)C)NC=O	118% (inactive) and 62.8% (inactive)	86.3% and 114%	1.11 (inactive)	0.96	1.07	0.887 (inactive)	2	11500	13000
COc1cc([C@@H]2c3cc4c(cc3C(O[C@@H]3O[C@@H]5CO[C@@H](c6cccs6)OC5[C@H](O)[C@H]3O)C3COC(=O)[C@@H]32)OCO4)cc(OC)c1O (stereo partly specified)	111% (inactive) and 83.3% (inactive)	75.6% and 112%	1.33 (inactive)	0.27	0.36	0.795 (inactive)	3.39	3270	4110
CC1(C)O[C@@H]2CC3C4C[C@H](F)C5=CC(=O)C=C[C@]5(C)[C@@]4(F)[C@@H](O)C[C@]3(C)[C@]2(C(=O)CO)O1 (stereo partly specified)	74.8% (inactive)	92.9%	1.12 (inactive)	1.2	1.35	0.898 (inactive)	0.891	7030	7830
CNCC[C@@H](Oc1ccccc1)c1ccccc1	48% (inactive)	116%	1.13 (inactive)	1.27	1.44	0.971 (inactive)	1.23	10900	11200
O=C(N[C@@H](CO)[C@H](O)c1ccc([N+](=O)[O-])cc1)C(Cl)Cl	85.6% (inactive) and 68.5% (inactive)	77.9% and 95.2%	0.9 (inactive)	1.15	1.04	1 (inactive)	1.84	11600	11600
NCC1CCCCC1CC(=O)O (stereo unspecified)	148% (inactive) and 51.6% (inactive)	89.1% and 119%	0.8 (inactive)	1.27	1.02	0.945 (inactive)	5.86	12000	12700
CC(=O)O[C@]1(C(C)=O)CCC2C3C=C(Cl)C4=CC(=O)CC[C@]4(C)C3CC[C@@]21C (stereo partly specified)	113% (inactive) and 26.4% (inactive)	84% and 106%	1.17 (inactive)	1.04	1.21	0.904 (inactive)	1.11	9770	10800
CO/N=C(/C(=O)NC1C(=O)N2C(C(=O)OC(C)OC(C)=O)=C(COC(N)=O)CSC12)c1ccco1 (stereo unspecified)	60.6% (inactive)	138%	1.1 (inactive)	0.93	1.02	0.889 (inactive)	1.77	12300	13900
O=C(O)c1cc(O)c2c(c1)[C@@H]([C@H]1c3cc(C(=O)O)cc(O)c3C(=O)c3c(O[C@H]4O[C@H](CO)[C@@H](O)[C@H](O)[C@H]4O)cccc31)c1cccc(O[C@H]3O[C@H](CO)[C@@H](O)[C@H](O)[C@H]3O)c1C2=O	132% (inactive) and 77.3% (inactive)	80.8% and 104%	0.69 (inactive)	1.22	0.84	0.789 (inactive)	9.83	10200	12900
CC(C)(O/N=C(\C(=O)N[C@@H]1C(=O)N2C(C(=O)[O-])=C(C[n+]3ccccc3)CSC12)c1csc(N)n1)C(=O)O (stereo partly specified)	57.9% (inactive)	101%	0.74 (inactive)	1.28	0.94	0.922 (inactive)	3.92	12200	13200
CN[C@@H]1[C@@H](O[C@H]2O[C@H](CO)[C@@H](N)[C@H](O)[C@H]2O)O[C@H]2C[C@@H](N)[C@H](O[C@H]3[C@H](O)[C@@H](O)[C@H](N)C[C@@H]3N)O[C@@H]2[C@@H]1O	70.7% (inactive) and 61.8% (inactive)	108% and 98.4%	1.38 (inactive)	0.99	1.36	0.903 (inactive)	5.22	12300	13600
CC(=O)OCC(=O)[C@@]12OC(C)(C)O[C@@H]1CC1C3C[C@H](F)C4=CC(=O)C=C[C@]4(C)[C@@]3(F)[C@@H](O)C[C@@]12C (stereo partly specified)	117% (inactive) and 83.7% (inactive)	77.1% and 96.2%	1.1 (inactive)	1.15	1.26	0.893 (inactive)	0.979	6960	7790
